Test [1] deals with Casein kinase I isoform gamma-2 (Homo sapiens) (UniProt P78368). The settings on record: at 1 µM.
The target of test [2] is Casein kinase I isoform gamma-3 (Homo sapiens) (UniProt Q9Y6M4). The settings on record: at 0.1 µM.
For test [3] the target is unchanged. The note with it: at 1 µM.
Test [4] addresses Cyclin-dependent kinase 1 (Homo sapiens) (UniProt P06493). The note with it: at 0.1 µM.
Test [5] has the same target. The settings on record: at 1 µM.
In test [6] the target is Cyclin-dependent kinase 2 (Homo sapiens) (UniProt P24941). The note with it: at 0.1 µM.
Test [7] has the same target. The settings on record: at 1 µM.
Test [8] shares this target. The note with it: at 0.1 µM. This is another data set of the same source.
Test [9] has the same target. The settings on record: at 1 µM. The source holds these as a separate data set.
Test [10] concerns the target T1, CDK3/Cyclin E (Homo sapiens) (UniProt P24864+Q00526). The settings on record: at 0.1 µM.
Test [11] deals with T1, CDK3/Cyclin E (Homo sapiens). The note with it: at 1 µM.
Test [12] deals with Cyclin-dependent kinase 4 (Homo sapiens) (UniProt P11802). The settings on record: at 0.1 µM.
Sequence of Cyclin-dependent kinase 4 (Homo sapiens) (P11802 whole entry): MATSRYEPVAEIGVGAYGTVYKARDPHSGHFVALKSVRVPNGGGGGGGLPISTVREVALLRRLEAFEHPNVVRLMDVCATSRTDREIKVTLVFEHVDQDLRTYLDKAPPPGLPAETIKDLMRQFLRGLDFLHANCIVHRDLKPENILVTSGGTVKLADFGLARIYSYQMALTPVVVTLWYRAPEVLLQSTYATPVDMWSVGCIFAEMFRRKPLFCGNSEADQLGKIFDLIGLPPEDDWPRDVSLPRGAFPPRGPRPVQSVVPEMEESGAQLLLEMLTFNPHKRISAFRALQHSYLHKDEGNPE
The target is the same in test [13]. The settings on record: at 1 µM.
Test [14] addresses Cyclin-dependent kinase 5 (Homo sapiens) (UniProt Q00535). The note with it: at 0.1 µM.
For test [15] the target is unchanged. The settings on record: at 1 µM.
Test [16] deals with Cyclin-dependent kinase 6 (Homo sapiens) (UniProt Q00534). The note with it: at 0.1 µM.
Sequence of Cyclin-dependent kinase 6 (Homo sapiens) (Q00534 whole entry): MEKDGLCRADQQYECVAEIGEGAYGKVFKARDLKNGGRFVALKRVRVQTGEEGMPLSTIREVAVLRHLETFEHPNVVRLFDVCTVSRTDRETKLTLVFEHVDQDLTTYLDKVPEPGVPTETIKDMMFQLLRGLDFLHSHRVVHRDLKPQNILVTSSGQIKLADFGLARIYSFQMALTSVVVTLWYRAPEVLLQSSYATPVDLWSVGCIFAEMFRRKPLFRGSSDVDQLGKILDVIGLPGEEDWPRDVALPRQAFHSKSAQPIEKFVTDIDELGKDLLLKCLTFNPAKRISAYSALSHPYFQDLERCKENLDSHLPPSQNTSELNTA
The target is the same in test [17]. The note with it: at 1 µM.
For test [18], the target named is Dual specificity protein kinase CLK2 (Homo sapiens) (UniProt P49760). The note with it: at 0.1 µM.
Sequence of Dual specificity protein kinase CLK2 (Homo sapiens) (P49760 whole entry, looked up): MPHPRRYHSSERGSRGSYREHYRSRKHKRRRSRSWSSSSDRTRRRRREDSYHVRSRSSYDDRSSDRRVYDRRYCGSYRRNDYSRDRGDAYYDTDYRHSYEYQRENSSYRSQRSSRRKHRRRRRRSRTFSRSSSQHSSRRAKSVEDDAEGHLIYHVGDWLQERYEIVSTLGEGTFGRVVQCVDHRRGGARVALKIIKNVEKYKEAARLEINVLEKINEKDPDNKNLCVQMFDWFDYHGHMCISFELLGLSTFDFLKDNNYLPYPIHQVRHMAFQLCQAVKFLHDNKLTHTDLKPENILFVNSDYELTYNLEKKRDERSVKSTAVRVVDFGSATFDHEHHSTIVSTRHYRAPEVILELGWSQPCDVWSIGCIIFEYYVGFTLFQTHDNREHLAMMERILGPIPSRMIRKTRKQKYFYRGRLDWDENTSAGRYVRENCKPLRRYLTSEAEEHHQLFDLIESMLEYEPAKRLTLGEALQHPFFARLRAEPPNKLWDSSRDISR
For test [19] the target is unchanged. The settings on record: at 1 µM.
In test [20] the target is Dual specificity protein kinase CLK3 (Homo sapiens) (UniProt P49761). The settings on record: at 0.1 µM.
Sequence of Dual specificity protein kinase CLK3 (Homo sapiens) (P49761 whole entry, looked up): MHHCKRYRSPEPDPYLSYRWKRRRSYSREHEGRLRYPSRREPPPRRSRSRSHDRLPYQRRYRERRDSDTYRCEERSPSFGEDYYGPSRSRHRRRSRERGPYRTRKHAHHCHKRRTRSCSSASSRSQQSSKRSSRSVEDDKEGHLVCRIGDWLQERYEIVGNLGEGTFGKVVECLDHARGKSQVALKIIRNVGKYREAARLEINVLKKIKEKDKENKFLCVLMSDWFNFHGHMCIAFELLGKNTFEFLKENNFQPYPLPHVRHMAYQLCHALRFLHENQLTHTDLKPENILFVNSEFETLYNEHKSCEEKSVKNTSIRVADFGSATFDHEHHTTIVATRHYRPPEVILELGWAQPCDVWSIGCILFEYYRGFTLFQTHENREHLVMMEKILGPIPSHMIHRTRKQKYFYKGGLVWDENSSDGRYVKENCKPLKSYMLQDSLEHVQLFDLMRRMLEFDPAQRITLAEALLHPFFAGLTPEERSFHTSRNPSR

For 13 compounds, inhibition results are on record in ChEMBL document CHEMBL1961873, “Compounds: GSK PKIS; Assays: Nanosyn kinase panel” (2012).

A word on the inhibition: it is the relative decrease from the control value, in per cent.

T1 sequence (P24864 whole entry, looked up): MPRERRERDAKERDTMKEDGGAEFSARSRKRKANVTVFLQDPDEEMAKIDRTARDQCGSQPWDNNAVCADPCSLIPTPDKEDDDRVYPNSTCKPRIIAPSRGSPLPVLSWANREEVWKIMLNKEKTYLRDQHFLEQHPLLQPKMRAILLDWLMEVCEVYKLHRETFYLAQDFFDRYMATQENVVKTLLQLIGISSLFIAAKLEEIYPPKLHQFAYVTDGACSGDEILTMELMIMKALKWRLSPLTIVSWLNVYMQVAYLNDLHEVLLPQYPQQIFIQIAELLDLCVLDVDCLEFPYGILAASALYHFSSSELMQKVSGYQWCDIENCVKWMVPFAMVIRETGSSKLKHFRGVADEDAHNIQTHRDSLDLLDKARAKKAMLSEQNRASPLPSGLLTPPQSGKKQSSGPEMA
T1 sequence (Q00526 whole entry, looked up): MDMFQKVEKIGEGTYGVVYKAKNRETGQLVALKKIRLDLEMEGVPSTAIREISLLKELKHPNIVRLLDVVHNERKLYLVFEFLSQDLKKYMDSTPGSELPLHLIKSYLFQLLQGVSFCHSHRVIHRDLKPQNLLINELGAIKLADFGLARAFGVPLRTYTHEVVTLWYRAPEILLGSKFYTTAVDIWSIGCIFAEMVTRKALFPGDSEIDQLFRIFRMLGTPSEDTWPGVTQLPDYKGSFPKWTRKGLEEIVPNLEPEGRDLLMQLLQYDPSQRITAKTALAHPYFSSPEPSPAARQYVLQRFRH
Sequence of Cyclin-dependent kinase 1 (Homo sapiens) (P06493 whole entry, looked up): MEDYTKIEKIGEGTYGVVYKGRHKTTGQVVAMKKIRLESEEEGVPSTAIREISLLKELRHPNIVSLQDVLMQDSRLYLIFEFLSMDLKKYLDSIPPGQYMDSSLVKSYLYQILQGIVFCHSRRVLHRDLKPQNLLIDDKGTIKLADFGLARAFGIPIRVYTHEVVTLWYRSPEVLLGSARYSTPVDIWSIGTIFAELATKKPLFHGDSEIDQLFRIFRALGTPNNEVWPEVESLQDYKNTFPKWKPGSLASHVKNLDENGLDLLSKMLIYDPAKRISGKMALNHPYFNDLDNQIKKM
Sequence of Casein kinase I isoform gamma-3 (Homo sapiens) (Q9Y6M4 whole entry, looked up, canonical isoform): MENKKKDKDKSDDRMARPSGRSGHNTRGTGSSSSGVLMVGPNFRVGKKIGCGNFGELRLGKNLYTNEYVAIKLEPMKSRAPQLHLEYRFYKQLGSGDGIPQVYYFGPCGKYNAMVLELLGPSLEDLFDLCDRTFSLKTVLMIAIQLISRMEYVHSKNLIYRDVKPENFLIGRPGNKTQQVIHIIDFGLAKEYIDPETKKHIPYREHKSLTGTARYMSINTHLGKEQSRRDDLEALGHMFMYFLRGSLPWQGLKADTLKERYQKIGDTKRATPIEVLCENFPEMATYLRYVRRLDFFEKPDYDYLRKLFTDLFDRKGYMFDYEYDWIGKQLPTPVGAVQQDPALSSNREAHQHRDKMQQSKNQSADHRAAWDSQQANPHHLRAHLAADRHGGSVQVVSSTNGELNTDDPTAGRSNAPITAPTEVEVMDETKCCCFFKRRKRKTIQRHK
Sequence of Casein kinase I isoform gamma-2 (Homo sapiens) (P78368 whole entry, looked up, canonical isoform): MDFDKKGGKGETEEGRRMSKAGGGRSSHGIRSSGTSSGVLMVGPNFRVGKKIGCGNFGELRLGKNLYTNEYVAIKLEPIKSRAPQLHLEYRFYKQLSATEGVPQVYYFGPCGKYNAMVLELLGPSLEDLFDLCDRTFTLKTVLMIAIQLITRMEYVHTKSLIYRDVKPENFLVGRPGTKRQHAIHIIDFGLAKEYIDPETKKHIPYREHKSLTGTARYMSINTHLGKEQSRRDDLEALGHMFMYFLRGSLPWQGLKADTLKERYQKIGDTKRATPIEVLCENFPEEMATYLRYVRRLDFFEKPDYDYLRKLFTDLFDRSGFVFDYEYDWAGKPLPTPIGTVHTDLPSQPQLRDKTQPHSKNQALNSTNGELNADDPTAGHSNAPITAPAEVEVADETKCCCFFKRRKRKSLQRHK
Sequence of Cyclin-dependent kinase 5 (Homo sapiens) (Q00535 whole entry, looked up): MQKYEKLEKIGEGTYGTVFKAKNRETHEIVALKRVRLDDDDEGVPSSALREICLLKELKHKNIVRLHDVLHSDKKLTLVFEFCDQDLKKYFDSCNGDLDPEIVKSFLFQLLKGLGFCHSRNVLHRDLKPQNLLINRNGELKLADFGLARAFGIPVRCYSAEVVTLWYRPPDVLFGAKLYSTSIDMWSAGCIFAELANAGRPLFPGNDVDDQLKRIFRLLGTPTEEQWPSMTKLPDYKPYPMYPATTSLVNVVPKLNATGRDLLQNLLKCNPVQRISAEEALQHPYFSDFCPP

`FC(F)(F)c1ccc(-c2nn3ncccc3c2-c2ccnc(Nc3ccc4c(c3)OCCO4)n2)cc1`: the inhibition in test [1] came to 0.81%; in [2] it was 0.18%; in [3], 1.72%; in [4], 5.01%; in [5], 4.37%; in test [6], 1.49%. Also, the inhibition in test [7] is -1.87%; in test [8], 5.4%; in [9], 5.36%; in test [10] it was 7.17%; in [11], 4.1%; in test [12], 5.36%. The inhibition turned out to be 5.52% in [13]; 5.49% in [14]; 3.8% in [15]; 3.25% in test [16]; 3.58% in [17]; 2.1% in test [18]. The inhibition worked out at 2.93% in test [19] and 5.98% in test [20].

For the compound `NS(=O)(=O)c1ccc(NC=C2C(=O)Nc3ccc4ncsc4c32)cc1`, the inhibition turned out to be 19.5% in test [1]; 6.11% in test [2]; 26.3% in test [3]; 40.7% in test [4]; 69.5% in test [5]; 89.1% in [6]. Besides, the inhibition came to 109% in [7]; 74.3% in test [8]; 76.7% in test [9]; 69.4% in test [10]; 97.8% in [11]; 46.4% in test [12]. In addition, the inhibition is 71.3% in test [13]; 68.2% in test [14]; 74.7% in [15]; 52.8% in [16]; 77.7% in test [17]; 28.3% in [18]. Also, the figures for the inhibition in test [19] and in test [20] were 80% and 3.57%, respectively.

As to `O=C(Nc1ccc(Oc2ccc3[nH]c(NC(=O)c4ccco4)nc3c2)cc1)Nc1cc(C(F)(F)F)ccc1F`, the inhibition in test [1] was -2.38%; in [2], -2.82%; in [3] it was -2.32%; in [4], -5.04%; in test [5], -3.69%; in test [6], -3.1%. For the same compound, the inhibition is 3.18% in test [7]; -4.34% in test [8]; -4% in test [9]; -0.43% in [10]; 0.77% in [11]; -4.32% in test [12]. In addition, the inhibition in test [13] is -2.74%; in test [14], -4.37%; in [15] it was -4.57%; in [16], -1.5%; in [17], -3.48%; in test [18], 0.35%. For the same compound, the results for the inhibition in [19] and in test [20] were 0.71% and -3.23%, respectively.

`O=S(=O)(CCOCc1ccc(-c2ccc3ncnc(Nc4ccc(OCc5cccc(F)c5)c(Cl)c4)c3c2)o1)c1ccccc1`: the inhibition in [1] is 1.75%; in test [2], 0.25%; in [3], 0.46%; in [4], 3.78%; in test [5], 4.97%; in test [6], 2.29%. Moreover, the inhibition in [7] was 2.76%; in test [8], 4.07%; in [9] it was 6.29%; in test [10], -0.59%; in [11], -2.84%; in test [12], 0.35%. For the same compound, the inhibition in test [13] is 4.69%; in test [14], 4.26%; in [15] it was 5.68%; in [16] it was 0.17%; in [17], 3.76%; in test [18] it was -0.59%. The inhibition stood at 1.39% in [19] and 0.11% in [20].

`CC(C)c1ccc2c(c1)NC(=O)/C2=N/Nc1ccc(S(N)(=O)=O)cc1`: the inhibition in [1] came out at 0.09%; in test [2], 1.05%; in test [3], 0.02%; in [4] it was 2.52%; in [5], 6.84%; in test [6], 5.99%. Further, the inhibition in test [7] was determined as 28.9%; in test [8], 3.16%; in [9] it was 18.9%; in test [10] it was 1.54%; in test [11], 6.26%; in [12], 0.37%. The inhibition in test [13] is 7.65%; in [14], 1.59%; in test [15], 5.95%; in test [16] it was 3.38%; in [17] it was 28.6%; in test [18], -0.26%. The inhibition in test [19] was -1.61%; in test [20] it was -0.29%.

As to `Cc1nc(-c2ccccc2)n2nc(NCCCN3CCOCC3)ncc12`, the inhibition in test [1] stood at 2.19%; in test [2], 1.6%; in [3], 1.78%; in [4], 1.76%; in test [5] it was 2.4%; in test [6], 2.24%. Besides, the inhibition in [7] was 2.48%; in test [8], 2.24%; in test [9] it was 4.68%; in test [10] it was -1.66%; in test [11], 0.9%; in [12], 4.19%. For the same compound, the inhibition in test [13] was found to be 15.2%; in [14], 0.75%; in test [15] it was 2.62%; in test [16] it was 13.8%; in test [17], 52.7%; in [18] it was 3.46%. The inhibition in test [19] came to 10.1%; in [20], 0.04%.

With `Nc1nccc(-c2c(-c3ccc(F)cc3)nn3cc(C(F)(F)F)ccc23)n1`, the inhibition in [1] was 1.13%; in test [2], 0.79%; in test [3], 1.7%; in [4], 1.22%; in test [5], 0.47%; in test [6], -0.36%. Moreover, the inhibition in [7] was -2.27%; in test [8] it was -0.77%; in test [9], 0.2%; in test [10], -0.58%; in [11], -2.57%; in [12] it was 0.37%. In addition, the inhibition in test [13] was 1.03%; in test [14], 0.43%; in test [15], -0.54%; in test [16], -0.93%; in [17] it was -0.06%; in test [18], 1.36%. The inhibition in test [19] is -2.43%; in test [20], -0.16%.

On to `NS(=O)(=O)c1ccc(Nc2cc(-c3cccc(O)c3)n[nH]2)cc1`, for which the inhibition in test [1] was found to be 5.96%; in test [2], 7.49%; in test [3], 2.14%; in [4] it was 2.03%; in [5] it was 12.9%; in test [6] it was 16.7%. In addition, the inhibition in test [7] came to 78.1%; in test [8], 16.5%; in test [9], 56%; in test [10] it was 5.95%; in test [11], 28.8%; in [12], 3.25%. Besides, the inhibition was found to be 9.51% in test [13]; 5.69% in test [14]; 31.5% in test [15]; 2.31% in test [16]; 21.3% in test [17]; 3.77% in test [18]. The results for the inhibition in test [19] and in test [20] were 2.54% and 1.95%, respectively.

For the compound `CCS(=O)(=O)c1ccc(OC)c(Nc2nccc(N(C)c3ccc4c(C)n[nH]c4c3)n2)c1`, the inhibition in test [1] is 4.44%; in test [2], 3.36%; in test [3], 3.45%; in [4], 0.39%; in [5], 1.28%; in [6], 1.59%. Besides, the inhibition was 3.06% in test [7]; 2.45% in test [8]; 3.56% in test [9]; 0.61% in [10]; -2.55% in test [11]; 3.02% in test [12]. In addition, the inhibition was 4.42% in test [13]; 0.13% in test [14]; 0.33% in [15]; -0.16% in test [16]; -1.74% in test [17]; 0.8% in [18]. The inhibition in [19] was 0.04%; in test [20], 1.1%.

Consider `Cc1ccc(Nc2ccnc(Nc3cccc(C(N)=O)c3)n2)cc1O`, for which the inhibition in test [1] is 0.87%; in test [2], -2.96%; in test [3], 0.07%; in test [4], -3.61%; in [5], 1.29%; in test [6] it was -0.93%. For the same compound, the inhibition in test [7] was 16.1%; in test [8] it was -0.2%; in [9] it was 7.62%; in test [10], 1.92%; in [11], 4.71%; in test [12] it was -2.5%. Also, the inhibition was 1.32% in [13]; -3.13% in [14]; 1.46% in [15]; -1.97% in [16]; -0.13% in test [17]; 1.32% in test [18]. For the same compound, the results for the inhibition in test [19] and in test [20] were 6.94% and -0.76%, respectively.

With `COc1cc(/C=N/Nc2ncnc3c2cnn3C(C)C)ccc1O`, the inhibition is 0.8% in test [1]; 1.47% in test [2]; 2.79% in test [3]; 11.8% in test [4]; 47.9% in [5]; 7.48% in test [6]. The inhibition in test [7] was 46.5%; in test [8], 6.02%; in test [9], 32.4%; in test [10] it was 6.53%; in [11], 27.6%; in test [12], 3.37%. Moreover, the inhibition in test [13] is 18.7%; in test [14] it was 10.4%; in test [15] it was 46.2%; in [16], -4.82%; in test [17], 9.96%; in [18], 3.4%. In addition, the results for the inhibition in [19] and in test [20] were 23.2% and 5.21%, respectively.

On to `COc1cccc(-n2ncc3c(N/N=C/c4ccc(C)cc4)ncnc32)c1`, for which the inhibition was found to be 12% in test [1]; 6.01% in test [2]; 8.48% in test [3]; 4.4% in test [4]; 8.17% in test [5]; 5.82% in test [6]. Also, the inhibition is 11% in [7]; 2.46% in test [8]; 7.81% in test [9]; -3.32% in test [10]; -1.25% in test [11]; 3.51% in test [12]. Moreover, the inhibition is 7.43% in test [13]; 2.17% in test [14]; 6.59% in test [15]; -2.39% in test [16]; -0.54% in test [17]; -0.41% in [18]. Besides, the values for the inhibition in test [19] and in [20] were 6.42% and 1.22%, respectively.

Consider `COc1cc2ncn(-c3cc(OCc4ccccc4S(C)(=O)=O)c(C#N)s3)c2cc1OC`, for which the inhibition in test [1] stood at 3.78%; in [2] it was 2.68%; in [3] it was 2.61%; in test [4], 1.59%; in [5] it was 6.07%; in test [6] it was 2.46%. For the same compound, the inhibition in test [7] was found to be 5.28%; in test [8], 4.39%; in test [9], 5.94%; in [10], 0.41%; in [11], 2.11%; in test [12], 3.64%. In addition, the inhibition is 3.7% in test [13]; 1.86% in test [14]; 3.42% in [15]; 6.66% in test [16]; 3.82% in test [17]; 0.22% in test [18]. Also, the inhibition is 10.8% in [19] and 2.39% in [20].
